Records with an inconclusive call do not appear. The source made the active and inactive calls.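 The calls were made as follows, unless noted: active = viability at or under a set limit in both replicates, limit being median viability minus 3 SD (cut at about 48% in these data, passing the limit was not always enough); inconclusive = at or under the limit in just one replicate; inactive = at or above the limit in both replicates.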
What was measured:
[1] = Her2 expression decrease, cell viability multiplex – SKBR3 breast tumor cells, AlphaScreen, ATP viability, primary screen (AID 461;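 active = Her2 level under about 52% in both replicate screens, with viability over 70% of control, limit read from the data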;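 as to Her2 level: lower value means less Her2 protein in the cells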;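 as to viability: percent of carrier control wells set as 100% viability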); settings: SKBR3 Her2 protein level, 18-24 h, measured here: SKBR3 viability, ATP luminescence, at 10 µM
[2] = molecular target: Receptor tyrosine-protein kinase erbB-2 (Homo sapiens) (UniProt P04626); experiment: as above; settings: 18-24 h, at 10 µM, stronger effect = lower value
Sequence of Receptor tyrosine-protein kinase erbB-2 (Homo sapiens) (P04626 whole entry, looked up): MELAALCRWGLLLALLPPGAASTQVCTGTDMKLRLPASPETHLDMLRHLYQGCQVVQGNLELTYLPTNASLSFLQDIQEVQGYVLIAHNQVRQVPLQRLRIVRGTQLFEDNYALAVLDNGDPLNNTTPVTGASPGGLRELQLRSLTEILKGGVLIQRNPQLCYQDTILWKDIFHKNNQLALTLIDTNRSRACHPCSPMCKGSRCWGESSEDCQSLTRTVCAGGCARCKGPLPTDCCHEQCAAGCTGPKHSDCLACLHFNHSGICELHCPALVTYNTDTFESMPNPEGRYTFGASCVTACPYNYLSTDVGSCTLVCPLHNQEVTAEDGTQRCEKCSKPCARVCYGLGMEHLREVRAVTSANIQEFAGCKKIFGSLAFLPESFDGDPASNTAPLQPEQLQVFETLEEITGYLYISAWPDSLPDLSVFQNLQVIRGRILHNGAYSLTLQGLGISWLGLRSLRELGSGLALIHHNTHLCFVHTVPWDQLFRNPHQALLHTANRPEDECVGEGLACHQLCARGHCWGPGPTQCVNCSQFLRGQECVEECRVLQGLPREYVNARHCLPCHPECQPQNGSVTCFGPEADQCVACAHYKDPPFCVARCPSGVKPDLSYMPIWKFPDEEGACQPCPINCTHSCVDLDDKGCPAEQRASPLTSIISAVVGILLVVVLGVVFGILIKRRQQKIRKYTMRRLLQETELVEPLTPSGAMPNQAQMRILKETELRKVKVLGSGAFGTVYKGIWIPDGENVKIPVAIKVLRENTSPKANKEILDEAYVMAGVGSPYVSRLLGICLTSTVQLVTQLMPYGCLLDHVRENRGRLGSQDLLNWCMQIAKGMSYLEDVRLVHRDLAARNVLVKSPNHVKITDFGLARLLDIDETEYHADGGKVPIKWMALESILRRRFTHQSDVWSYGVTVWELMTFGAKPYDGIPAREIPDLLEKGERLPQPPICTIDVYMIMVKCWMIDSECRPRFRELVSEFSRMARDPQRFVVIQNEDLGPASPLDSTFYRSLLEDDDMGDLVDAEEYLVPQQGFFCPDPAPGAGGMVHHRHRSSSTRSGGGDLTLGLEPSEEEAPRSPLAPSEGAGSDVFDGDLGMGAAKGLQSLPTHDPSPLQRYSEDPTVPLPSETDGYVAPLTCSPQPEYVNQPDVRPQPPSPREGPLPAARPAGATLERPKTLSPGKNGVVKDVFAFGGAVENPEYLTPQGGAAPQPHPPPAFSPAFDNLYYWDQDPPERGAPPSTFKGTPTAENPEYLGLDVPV

[3] = reduced viability of SK-BR-3 breast cancer cells – cell-based, 24 h, human, pilot screen (AID 572;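 active = viability at or below 10% of carrier control in both of two separate runs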;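 also: compound exposure lasted between 18 and 24 h rather than exactly 24 h; 100% = carrier-treated control wells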); settings: SK-BR-3 viability, CellTiter-Glo luminescence, at 10 µM, stronger effect = lower value
[4] = HUVEC growth inhibition – cell-based, human, primary screen (AID 575;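 active = viability at or below 30% in both replicate assays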;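 also: 100% = median of untreated cell wells with 0.1% DMSO on each plate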); settings: HUVEC proliferation, CellTiter-Glo luminescence, 72 h; at 10 µM; stronger effect = lower value
[5] = H69AR cell proliferation blockers – human, duplicate replicates, primary screen (AID 580); settings: H69AR lung tumor cells viability, ATP luminescence, 72 h; at 10 µM; stronger effect = lower value;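 also: 100% = mean luminescence of untreated wells and 0% = no signal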
[6] = MRP1 drug-resistance reversers in H69AR cells – cell-based, doxorubicin co-treatment, pilot screen (AID 601;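 active = viability loss from added drug above about 55%, and viability with drug at most 40%, in both replicates, limit read from the data, passing the limit was not always enough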); settings: CellTiter-Glo, 72 h, at 10 µM; for differential viability (reversal): stronger effect = higher value
[7] = yeast transport mutant growth inhibition pilot in 384-well plates, post-Golgi transport modulator project (AID 636; in the data active = inhibition above about 31%); settings: absorbance 615 nm, about 18 h, stronger effect = higher value
[8] = growth suppression of yeast trafficking mutant, preliminary HTS, modulators of trafficking downstream of Golgi apparatus project, 1536-format plate, OD 615 nm (AID 637; in the data active = inhibition above about 30%); settings: yeast transport mutant growth, absorbance 615 nm, 18 h; stronger effect = higher value
[9] = S. cerevisiae growth inhibition in permissive medium (OD615), pilot counter-assay for S. cerevisiae lifespan shortening project, permissive growth control (AID 705;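 active = growth inhibition above 25% in both replicates, a cutoff set 3 SD above the mean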); settings: OD615, 24 h, at 10 µM, stronger effect = higher value
[10] = S. cerevisiae growth inhibition in restrictive medium, OD615, pilot screen, restrictive growth control, yeast lifespan reduction project (AID 706;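 active = growth inhibition above a set limit, 3 SD over mean compound inhibition, in both replicates, cut at about 43% in these data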;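 also: modified DeaD lifespan yeast strain shifted to restrictive glucose medium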); settings: OD615, 48 h, at 10 µM, stronger effect = higher value
[11] = doxorubicin toxicity protection in MRP-1 cells – H69AR cells, CellTiter-Glo, duplicate, MRP-1 activator project, pilot screen (AID 807;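 active = viability increase at or above a cutoff of the median across tested compounds plus 3 SD, cut at about 8.5% in these data, passing the limit was not always enough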;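 also: compound pretreatment 18-22 h then 72 h combined with doxorubicin; 0% = doxorubicin alone and 100% = vehicle without doxorubicin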); settings: H69AR viability with doxorubicin, CellTiter-Glo luminescence; at 10 µM; stronger effect = higher value
[12] = viability of HCT116 without oncogenic beta-catenin – human colon tumor cells, pilot screen (AID 823;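 active = cell viability at or below a set limit in both duplicate runs, the limit being the all-compound median minus 4 SD, cut at about 23% in these data, passing the limit was not always enough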;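 also: 0% = wells killed by 20 µM Hyamine and 100% = untreated DMSO cell wells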); settings: HCT116 beta-catenin knockout viability, CellTiter-Glo, 60 h; at 10 µM; stronger effect = lower value
[13] = viability of PTEN-null HCT116 cells – cell-based, HCT116 clonal line, CellTiter-Glo, pilot screen (AID 824;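 active = viability at or below 27.92% in each of two runs, the all-compound median minus 4 SD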;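 also: 0% = 20 µM Hyamine control and 100% = vehicle cell control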); settings: HCT116 PTEN-deleted viability, 60 h, at 10 µM, stronger effect = lower value
[14] = RAM pathway blockade in budding yeast – dse1pr::URA3 reporter, 5-FOA selection, pilot screen (AID 869;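 active = inhibition over a set limit, the all-compound mean plus 3 SD, in both replicate runs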;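 also: 0% = DMSO wells with no growth and 100% = 10 µM 1-NA-PP1 with full growth; RAM network block rescues cells from 5-FOA so hits raise OD615 growth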); settings: S. cerevisiae dse1pr::URA3 5-FOA growth, OD615, 2 d; at 10 µM; stronger effect = higher value; strain carries analog-sensitive mutant Cbk1 kinase
[15] = RAM signaling pathway blockade in yeast – S. cerevisiae, Pdr1DBD-CYC8 efflux-inhibited sensitized strain, primary screen (AID 1298;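 active = RAM network inhibition above 8.4% in each of two replicates, 3 SD over the compound average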;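 also: 0% = DMSO untreated cells without growth and 100% = 10 µM 1-NA-PP1 full growth; higher means more yeast growth rescued from 5-FOA killing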); settings: S. cerevisiae cbk1-as DSE1-URA3 strain, 5-FOA growth OD615, 2 d; at 50 µM; stronger effect = higher value
[16] = H69AR cells + 2 uM doxorubicin, measured here: viability with 2 uM doxorubicin, stronger effect = lower value
[17] = H69AR cells, compound alone cytotoxicity

With `Cc1ccc2cccc(SCC(=O)N3CCOCC3)c2n1` the viability [1] was 103%, the Her2 level [2] was 89.5% (inactive) and the viability [3] was 103% (inactive). For the same compound, the viability [4] was 61% (inactive), the viability [5] was 90.7% (inactive) and the differential viability (reversal) ([6]; H69AR cells + 2 uM doxorubicin) was -0.48% (inactive). For the same compound, the viability [6, 16] was 91.2%, the viability [6, 17] was 90.7% and the inhibition [7] was -4.03% (inactive). For the same compound, the inhibition [8] was -3.5% (inactive), the growth inhibition [9] was 2.63% (inactive) and the growth inhibition [10] was 24.3% (inactive). The viability increase [11] was -2.53% (inactive), the viability [12] was 98.9% (inactive) and the viability [13] was 101% (inactive). For the same compound, the inhibition [14] was 2.27% (inactive) and the RAM network inhibition [15] was 1.88% (inactive).

With `CCN(CC)Cc1c(C(=O)OC)nnn1-c1nonc1N` the viability [1] was 87%, the Her2 level [2] was 95.5% (inactive) and the viability [3] was 87% (inactive). For the same compound, the viability [4] was 99.6% (inactive), the viability [5] was 106% (inactive) and the differential viability (reversal) ([6]; H69AR cells + 2 uM doxorubicin) was 13.6% (inactive). For the same compound, the viability [6, 16] was 92.1%, the viability [6, 17] was 106% and the inhibition [7] was -7.4% (inactive). For the same compound, the inhibition [8] was -3.33% (inactive), the growth inhibition [9] was -0.575% (inactive) and the growth inhibition [10] was -3.39% (inactive). For the same compound, the viability increase [11] was -2.07% (inactive), the viability [12] was 94.2% (inactive) and the viability [13] was 102% (inactive). For the same compound, the inhibition [14] was 0.645% (inactive) and the RAM network inhibition [15] was 0.53% (inactive).

In the case of `CCCCN(C(=O)c1ccc(Cl)cc1)C1CC2CCC(C1)N2C` (stereo not drawn), the viability [1] is reported as 87.5%, the Her2 level [2] is reported as 120% (inactive) and the viability [3] is reported as 87.5% (inactive). The viability [4] was 78.2% (inactive), the viability [5] was 85.1% (inactive) and the differential viability (reversal) ([6]; H69AR cells + 2 uM doxorubicin) was 3.96% (inactive). For the same compound, the viability [6, 16] was 81.2%, the viability [6, 17] was 85.1% and the inhibition [7] was -5.6% (inactive). The inhibition [8] was -4% (inactive), the growth inhibition [9] was -9.97% (inactive) and the growth inhibition [10] was 1.71% (inactive). For the same compound, the viability increase [11] was -2.41% (inactive), the viability [12] was 85.3% (inactive) and the viability [13] was 89.3% (inactive). The inhibition [14] was 1.62% (inactive) and the RAM network inhibition [15] was -0.05% (inactive).

With `CCCNC(=O)C1CCN(S(=O)(=O)c2ccc3nc4c(c(C(=O)O)c3c2)CCCCC4)CC1` the viability [1] was 99%, the Her2 level [2] was 92% (inactive) and the viability [3] was 99% (inactive). For the same compound, the viability [4] was 105% (inactive), the viability [5] was 98.7% (inactive) and the differential viability (reversal) ([6]; H69AR cells + 2 uM doxorubicin) was 2.09% (inactive). The viability [6, 16] was 96.6%, the viability [6, 17] was 98.7% and the inhibition [7] was -1.87% (inactive). The inhibition [8] was 8.36% (inactive), the growth inhibition [9] was 2.08% (inactive) and the growth inhibition [10] was -0.39% (inactive). The viability increase [11] was 1.14% (inactive), the viability [12] was 108% (inactive) and the viability [13] was 103% (inactive). The inhibition [14] was 2.09% (inactive) and the RAM network inhibition [15] was 7.93% (inactive).

With `COc1ccc(-n2c(Cc3cccn3C)nnc2SCC(=O)Nc2ccccc2)cc1` the viability [1] was 88.5%, the Her2 level [2] was 104% (inactive) and the viability [3] was 88.5% (inactive). For the same compound, the viability [4] was 99% (inactive), the viability [5] was 82.2% (inactive) and the differential viability (reversal) ([6]; H69AR cells + 2 uM doxorubicin) was -6.77% (inactive). For the same compound, the viability [6, 16] was 88.9%, the viability [6, 17] was 82.2% and the inhibition [7] was -5.87% (inactive). The inhibition [8] was 4% (inactive), the growth inhibition [9] was 1.29% (inactive) and the growth inhibition [10] was 15.6% (inactive). The viability increase [11] was -2.51% (inactive), the viability [12] was 99.5% (inactive) and the viability [13] was 85.3% (inactive). For the same compound, the inhibition [14] was 2.68% (inactive) and the RAM network inhibition [15] was 2.14% (inactive).

With `CC(=O)NC(CCS(C)(=O)=O)C(=O)Nc1cc(C)on1` (stereo not drawn) the viability [1] was 119%, the Her2 level [2] was 106% (inactive) and the viability [3] was 119% (inactive). The viability [4] was 105% (inactive), the viability [5] was 99.1% (inactive) and the differential viability (reversal) ([6]; H69AR cells + 2 uM doxorubicin) was 7% (inactive). For the same compound, the viability [6, 16] was 92.1%, the viability [6, 17] was 99.1% and the inhibition [7] was -4.67% (inactive). The inhibition [8] was 0% (inactive), the growth inhibition [9] was -14.1% (inactive) and the growth inhibition [10] was -22.3% (inactive). The viability increase [11] was 1% (inactive), the viability [12] was 104% (inactive) and the viability [13] was 95.7% (inactive). The inhibition [14] was 1.99% (inactive) and the RAM network inhibition [15] was 0.32% (inactive).

For `COc1ccccc1C(=O)OCn1nnc2ccccc2c1=O`, the viability [1] was 96.5%, the Her2 level [2] was 98% (inactive) and the viability [3] was 96.5% (inactive). For the same compound, the viability [4] was 78.8% (inactive), the viability [5] was 99.5% (inactive) and the differential viability (reversal) ([6]; H69AR cells + 2 uM doxorubicin) was -15.4% (inactive). The viability [6, 16] was 115%, the viability [6, 17] was 99.5% and the inhibition [7] was -4.27% (inactive). For the same compound, the inhibition [8] was 1.17% (inactive), the growth inhibition [9] was -11.2% (inactive) and the growth inhibition [10] was -10.4% (inactive). The viability increase [11] was -0.53% (inactive), the viability [12] was 95% (inactive) and the viability [13] was 91.2% (inactive). For the same compound, the inhibition [14] was 0.655% (inactive) and the RAM network inhibition [15] was 0.92% (inactive).

For `COc1cccc(NC(=O)c2ccco2)c1`, the viability [1] was 99%, the Her2 level [2] was 116% (inactive) and the viability [3] was 99% (inactive). For the same compound, the viability [4] was 94.5% (inactive), the viability [5] was 94.9% (inactive) and the differential viability (reversal) ([6]; H69AR cells + 2 uM doxorubicin) was 7.72% (inactive). The viability [6, 16] was 87.2%, the viability [6, 17] was 94.9% and the inhibition [7] was -3.38% (inactive). For the same compound, the inhibition [8] was -4.33% (inactive), the growth inhibition [9] was -0.175% (inactive) and the growth inhibition [10] was 6.41% (inactive). The viability increase [11] was -4.31% (inactive), the viability [12] was 107% (inactive) and the viability [13] was 98.7% (inactive). The inhibition [14] was 0.235% (inactive) and the RAM network inhibition [15] was -0.82% (inactive).

For `O=C(Cn1c(=O)[nH]c2ccsc2c1=O)NC1CCCCCC1`, the viability [1] was 110%, the Her2 level [2] was 97% (inactive) and the viability [3] was 110% (inactive). For the same compound, the viability [4] was 111% (inactive), the viability [5] was 94.3% (inactive) and the differential viability (reversal) ([6]; H69AR cells + 2 uM doxorubicin) was -2.65% (inactive). The viability [6, 16] was 97%, the viability [6, 17] was 94.3% and the inhibition [7] was -7.16% (inactive). For the same compound, the inhibition [8] was 2.17% (inactive), the growth inhibition [9] was -6.35% (inactive) and the growth inhibition [10] was -17.4% (inactive). The viability increase [11] was 1.49% (inactive), the viability [12] was 106% (inactive) and the viability [13] was 99.2% (inactive). The inhibition [14] was 0.875% (inactive) and the RAM network inhibition [15] was 0.72% (inactive).

From PubChem BioAssay
